The source of these data is PubChem BioAssay (Tox21).

A short description of test [1]: qHTS assay for small molecule agonists of the p53 signaling pathway (AID 651631; calls by dose curve; note: nearly all actives have a fitted effect of over 15% in size; note: potency is the fitted concentration of half-maximal effect). The conditions noted are these: HCT-116 p53RE-bla reporter, beta-lactamase FRET ratio, 16 h; series mostly up to 73.3 µM. Put shortly:
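Agonist mode screen using a stably integrated beta-lactamase gene under p53 response elements in HCT-116 cells. Compound exposure lasts 16 h at 37 °C; fluorescence intensity is measured following 2 h FRET substrate loading.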
A general note: qHTS replaces the single test concentration by a dilution series.

A short description of test [2]: qHTS assay for small molecules that induce genotoxicity in human embryonic kidney cells expressing luciferase-tagged ATAD5 (AID 651632). Note: nearly all actives have a fitted effect of over 15% in size. The conditions noted are these: HEK293T ATAD5-luciferase induction, 16 h; series mostly up to 83.3 µM. Put shortly: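 HEK293T cells carrying a luciferase reporter tagged to ATAD5 were exposed to compound or DMSO vehicle for 16 hr at 37C, 5% CO2. Amplite was added, and after 30 min at room temperature luciferase activity was read as a marker of ATAD5 induction.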

Test [3] in a line: qHTS assay for small molecule agonists of the p53 signaling pathway - cell viability (AID 651633; calls by dose curve; note: nearly all actives have a fitted effect of over 30% in size; note: potency is the fitted concentration of half-maximal effect). The conditions noted are these: p53RE-bla HCT-116 viability, ATP luminescence, 16 h; series mostly up to 83.3 µM. The essentials: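 p53RE-bla cells, seeded at 4,000 per well and rested 5 h at 37 C/5% CO2, received compounds in DMSO for 16 h at 37 C. CellTiter-Glo was then added, and luminescence was read after 30 min at room temperature to gauge cytotoxicity.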

A short description of test [4]: qHTS assay for small molecules that induce genotoxicity in human embryonic kidney cells expressing luciferase-tagged ATAD5 - cell viability (AID 651634; calls by dose curve; note: nearly all actives have a fitted effect of over 25% in size; note: potency is the fitted concentration of half-maximal effect). The conditions noted are these: HEK293T ATAD5-luc cells viability, CellTiter-Fluor, 15.5 h; series mostly up to 83.3 µM. The essentials: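 HEK293T cells expressing luciferase-tagged ATAD5 were exposed to compound or DMSO for 15.5 hr at 37C, 5% CO2. Viability was then read as live-cell protease activity by CellTiter-Fluor fluorescence after 30 min at 37C.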

Test [5] is described as follows: qHTS assay for small molecule disruptors of the mitochondrial membrane potential - cell viability (AID 720634; calls by dose curve; note: nearly all actives have a fitted effect of over 20% in size; note: potency is the fitted concentration of half-maximal effect). The conditions noted are these: HepG2 viability, ATP luminescence (CellTiter-Glo), 1 h; series mostly up to 83.2 µM. The essentials:
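HepG2 cells seeded overnight at 37 C, then exposed to compound or DMSO for 1 hr at 37 C, 5% CO2. m-MPI dye added, then CellTiter-Glo for 30 min at room temperature; viability read as ATP luminescence.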

A short description of test [6]: qHTS assay for small molecule disruptors of the mitochondrial membrane potential (AID 720635). Note: potency is the fitted concentration of half-maximal effect. The conditions noted are these: HepG2 mitochondrial membrane potential, Mito-MPS dye ratio; series mostly up to 83.2 µM. The essentials:
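HepG2 cells (2,000/well) attached overnight at 37C, then took compound for 1 hr at 37C, 5% CO2. Mito-MPS dye was added for 30 min; fluorescence was read at 490/535 nm (monomers) and 540/590 nm (aggregates).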

Test [7] can be described thus: qHTS assay to test for compound auto fluorescence at 590 nm (red) in HepG2 cells (AID 720674). The conditions noted are these: HepG2 autofluorescence, red 540/590 nm, 1 h; series mostly up to 91.3 µM. The essentials:
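Intrinsic compound fluorescence in the red window (Ex/Em 540/590 nm) is measured in attached HepG2 cells exposed for 1 hr, DMSO vehicle as baseline, benchmarked to Rose Bengal sodium.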

Test [8] can be described thus: qHTS assay to test for compound auto fluorescence at 535 nm (green) in HepG2 cells (AID 720675). The conditions noted are these: green autofluorescence 485/535 nm, 1 h; series mostly up to 91.3 µM.
Test [9] can be described thus: qHTS assay to test for compound auto fluorescence at 460 nm (blue) in HEK293 cells (AID 720678). The conditions noted are these: blue autofluorescence 405/460 nm; series mostly up to 91.3 µM. The essentials: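 After cell attachment (4-5 hr, 37C), compounds were pinned onto HEK293 monolayers in 10% dialyzed FBS medium. The blue channel (405/460 nm) was read following overnight culture. Equivalency was calculated against triamterene.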

A short description of test [10]: qHTS assay to test for compound auto fluorescence at 590 nm (red) in HEK293 cells (AID 720679). The conditions noted are these: red autofluorescence 540/590 nm; series mostly up to 91.3 µM. Put shortly: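 Plates of HEK293 cells (10% dialyzed FBS) are treated with 23 nL compound or DMSO vehicle after a 4-5 hr attachment period, incubated overnight at 37C, and read for red fluorescence at 540/590nm.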

Where “and” joins values, the source holds several entries; their conditions need not be identical. Equal values may be shown once. A number with no mark means an inactive call. Inconclusive results are not listed. Calls of active or inactive are those of the source. Unless noted, calls come from the whole dose curve; as a rule, active = well fitted curve in the direction sought with a large enough effect in the repeat runs; inconclusive = weak or mixed curves; inactive = no such curve, though single readings can be large; an effect the other way counts as inactive or inconclusive.
% is set by controls: 0 for no effect and ±100 for the full control effect.

On to `CC(C)N=C(N)/N=C(\N)Nc1ccc(Cl)cc1`, for which the Potency result in test [1], in [2], in test [3], in test [4], in test [5] and in test [6] was “inactive” each time. In test [7], the fluorescence, relative to Rose Bengal is 0.432% [at 18.6 µM]. Further, the fluorescence, % of fluorescein control in [8] is -0.0393% [at 18.6 µM]. Further, in test [9], the fluorescence, % of triamterene was -0.225% [at 18.6 µM]. In addition, the fluorescence, % of fluorescent control in test [10] was -0.126% [at 18.6 µM].

In the case of `CCOC(=O)COc1ccc(C)cc1`, the Potency entry in test [1], in [2], in test [3], in test [4], in [5] and in test [6] was “inactive” throughout. For the same molecule, the Potency entry in [7], in [8], in [9] and in [10] was “inactive” each time.

Take `N[C@@H](CSSC[C@H](N)C(=O)O)C(=O)O`: the Potency entry in [1], in [2], in [3], in test [4], in test [5] and in [7] was “inactive” throughout. The Potency entry in test [8], in test [9] and in test [10] was “inactive” in each case.

As to `[O]=[Zr]`, the Potency entry in [1], in test [2], in [3], in test [5], in [6] and in test [7] was “inactive” in each case. For the same molecule, the Potency result in test [8] and in test [9] was “inactive” in each case.

With `CCOC(=O)N1CCC(=C2c3ccc(Cl)cc3CCc3cccnc32)CC1`, the Potency in test [1] was 23.7 µM (active) and 61.1 µM (active); in test [3], 68.6 µM (active); in [4], 43.3 µM (active); in test [5] it was 27.3 µM (active); in [6], 29.8 µM (active) and 54.5 µM (active). For the same molecule, the Potency entry in test [2], in test [7], in test [8], in test [9] and in [10] was “inactive” in each case.

For `O=C1OC(=O)c2cccc3cccc1c23`, the Potency entry in test [1], in [2], in test [3], in [5], in test [7] and in [8] was “inactive” throughout. Further, the Potency entry in test [9] is “inactive”. In [6], the Potency is 2.76 µM (active).

On to `O=C(Nc1ccc(Cl)c(Cl)c1)c1cc(Cl)cc(Cl)c1O`, for which the Potency was 3.06 µM (active) in test [1]; 0.273 µM (active) in test [3]; 4.86 µM (active) in test [4]; 1.37 µM (active) in [5]; 0.137 µM (active) in test [6]. Moreover, the Potency entry in [2], in test [7], in test [8], in test [9] and in test [10] was “inactive” throughout.

With `O=S(=O)(O)CCCN1CCOCC1`, the Potency entry in test [1], in test [2], in test [3], in [5], in [6] and in [8] was “inactive” throughout. In addition, the Potency entry in test [9] and in [10] was “inactive” in each case.

For `C(=C/c1ccccc1)/c1ccccc1`, the Potency entry in [1], in test [2], in [3], in test [4], in test [5] and in test [7] was “inactive” in each case. Also, the Potency entry in [8], in test [9] and in [10] was “inactive” in each case.

Regarding `NC(=O)c1ccccc1N`, the Potency result in test [1], in test [2], in [3], in test [4], in test [5] and in test [6] was “inactive” in each case. For the same molecule, the Potency result in [8] and in [9] was “inactive” throughout.

Consider `CCCCCCCCCC(=O)N(C)C`, for which the Potency result in [1], in test [2], in [3], in test [4], in test [5] and in test [8] was “inactive” in each case. Besides, the Potency result in test [9] and in [10] was “inactive” in each case.

As to `CCNc1nc(NC(C)CC)nc(OC)n1` (configuration not stated), the Potency entry in test [1], in test [2], in test [3], in [4], in test [5] and in test [6] was “inactive” in each case. Further, the Potency result in test [7], in test [8], in test [9] and in test [10] was “inactive” in each case.

With `O=C(c1ccccc1)c1cc(Cl)ccc1O`, the Potency entry in [1], in test [2], in test [3], in test [4], in test [5] and in [8] was “inactive” throughout. Also, the Potency result in [9] and in [10] was “inactive” in each case. The Potency in [6] was 25.9 µM (active).

With `Clc1ccc(C(c2ccccc2Cl)C(Cl)Cl)cc1` (configuration not stated), the Potency in test [1] was 68.6 µM (active); in test [3], 23.7 µM (active); in test [6], 13.3 µM (active) and 27.3 µM (active). In addition, the Potency entry in test [5], in test [7], in test [8], in test [9] and in [10] was “inactive” in each case.

With `CCCCCCCCCCCCCCCC`, the Potency entry in [1], in test [3], in [4], in test [5], in test [6] and in test [7] was “inactive” each time. The Potency entry in test [8], in test [9] and in [10] was “inactive” each time.

For the molecule `C=C(C)C(=O)OCCC[Si](Cl)(Cl)Cl`, the Potency entry in [1], in [3], in test [4], in test [7], in [8] and in [9] was “inactive” throughout. Also, in test [10], the Potency entry is “inactive”. In addition, the Potency in [6] was 61.7 µM (active).

With `CCc1cccc(C)c1`, the Potency result in [1], in [2], in [3], in test [5], in test [8] and in [9] was “inactive” in each case. Also, in test [10], the Potency entry is “inactive”.

For the molecule `CCCCCCOc1ccc(O)cc1`, the Potency in test [1] is 24.3 µM (active); in [6], 12.2 µM (active). Also, the Potency entry in [3], in test [4], in test [7], in test [8], in test [9] and in test [10] was “inactive” throughout.

For `CCCCC(CC)COC(=O)c1ccc(O)cc1` (configuration not stated), the Potency entry in [2], in [4], in test [7], in test [8], in [9] and in test [10] was “inactive” in each case. The Potency was 54.3 µM (active) in [3]; 8.6 µM (active) and 24.3 µM (active) in [5]; 5.43 µM (active) and 6.11 µM (active) in test [6].

Regarding `COC(=O)CC(C)CCC=C(C)C` (configuration not stated), the Potency entry in test [2], in test [3], in test [4], in [5], in test [6] and in test [7] was “inactive” each time. For the same molecule, the Potency result in test [8], in test [9] and in [10] was “inactive” in each case.

On to `O=C(NO)c1ccccc1`, for which the Potency in [1] was 65.3 µM (active). The Potency entry in [4], in test [5], in test [7], in [8], in test [9] and in test [10] was “inactive” each time.

For the molecule `COc1cc(C=C2CCC/C(=C\c3ccc(O)c(OC)c3)C2=O)ccc1O`, the Potency in test [1] was 11.9 µM (active); in test [3], 16.8 µM (active); in [4], 23.7 µM (active); in test [6], 4.95 µM (active). Besides, the Potency result in test [7], in test [8], in test [9] and in test [10] was “inactive” in each case.

On to `CN(C)CCCN1c2ccccc2Sc2ccc(C(F)(F)F)cc21`, for which the Potency is 11.9 µM (active) in test [1] and 29.8 µM (active) in test [3]. Also, the Potency result in test [2], in [7], in test [8], in test [9] and in [10] was “inactive” throughout.
